# Data published in PubChem BioAssay (NCATS).
# Inconclusive results are not listed. Active and inactive are the calls of the source. Calls come from the whole dose curve; as a rule, active = well fitted curve in the direction sought with a large enough effect; inconclusive = small, poorly fitted or top-dose-only effect, or another doubt; inactive = no such curve, though single readings can be large; an effect the other way counts as inactive or inconclusive.
# Assays:
# [1] = Quantitative High-Throughput drug screen in 47 multiple myeloma cell lines against the NCATS MIPE library collection: AMO1_DSMZ cell viability assay (AID 1918927; note: nearly all actives have a fitted effect of over 30% in size)
# Method in brief: (§1)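 Primary qHTS used for cherry-picking: cells at 500/well, library compounds for 48 h (37C, 5% CO2), luminescent ATP assay.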
# [2] = Quantitative High-Throughput drug screen in 47 multiple myeloma cell lines against the NCATS MIPE library collection: KHM11_PLB cell viability assay (AID 1918962); note: nearly all actives have a fitted effect of over 35% in size
# Method in brief: (§2)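 Steps: seed 500 cells per well; pin-transfer MIPE 4.0 library; incubate 48 h at 37C, 5% CO2, humidified; add CellTiter-Glo, 5 min room temperature; read luminescence.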
# [3] = Quantitative High-Throughput drug screen in 47 multiple myeloma cell lines against the NCATS MIPE library collection: Karpas620_DSMZ cell viability assay (AID 1918959); note: nearly all actives have a fitted effect of over 30% in size
# Method in brief: as §2
# [4] = Quantitative High-Throughput drug screen in 47 multiple myeloma cell lines against the NCATS MIPE library collection: KMM1_JCRB cell viability assay (AID 1918960); note: nearly all actives have a fitted effect of over 30% in size
# Method in brief: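 CellTiter-Glo luminescence after 48 h exposure gives viability, scaled between DMSO-only (100%) and media-only (0%) controls. Library compounds are pinned onto 500 myeloma cells per well, incubated at 37C with 5% CO2.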
# [5] = Quantitative High-Throughput drug screen in 47 multiple myeloma cell lines against the NCATS MIPE library collection: JIM3_ECACC cell viability assay (AID 1918963; note: nearly all actives have a fitted effect of over 35% in size)
# Method in brief: as §2
# [6] = Quantitative High-Throughput drug screen in 47 multiple myeloma cell lines against the NCATS MIPE library collection: JIM1_ECACC cell viability assay (AID 1918964)
# Method in brief: as §1
# [7] = Quantitative High-Throughput drug screen in 47 multiple myeloma cell lines against the NCATS MIPE library collection: ARD_JJKsccE7 cell viability assay (AID 1918929)
# Method in brief: as §1
# [8] = Quantitative High-Throughput drug screen in 47 multiple myeloma cell lines against the NCATS MIPE library collection: Karpas417_ECACC cell viability assay (AID 1918961); details: Karpas417 myeloma viability, CellTiter-Glo ATP luminescence, 48 h; viability (% of DMSO): at 45.8 µM (top of the series)
# Method in brief: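 CellTiter-Glo luminescence (ATP) after 48 h compound exposure, 37C/5% CO2; 500 cells/well; MIPE 4.0 approved/investigational drugs pinned in; DMSO = 100%, media only = 0% viability.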
# Potency is the fitted concentration of half-maximal effect.
SMILES,Potency [1],Potency [2],Potency [3],Potency [4],Potency [5],Potency [6],Potency [7],Potency [8]
Cc1cc(-c2ncc(CC(=O)Nc3ccc(-c4cnccn4)cn3)cc2C)ccn1,11.8 µM (active),14.8 µM (active),,,,,,
CNC1CCC(N(Cc2cccc(-c3ccncc3)c2)C(=O)c2sc3ccccc3c2Cl)CC1 (centres undefined),18.7 µM (active),8.33 µM (active),16.6 µM (active),18.7 µM (active),10.5 µM (active),14.8 µM (active),,
CC(O)=C(C#N)C(=O)Nc1ccc(C(F)(F)F)cc1,6.62 µM (active),,inactive,inactive,23.5 µM (active),,,
O=C(Nc1cccc(Cl)c1)Nc1ncc(CCNc2ncnc3ccsc23)s1,1.05 µM (active),4.18 µM (active),3.32 µM (active),,13.2 µM (active),,4.69 µM (active),
C[C@@]1(C(=O)Nc2ccc(F)nc2)CCCN1c1nc(Nc2cc(C3CC3)[nH]n2)c2cccn2n1,0.0935 µM (active),,,,0.0148 µM (active),,0.001 µM (active),
Cc1ccc(NC(=O)c2cccc(N(C)C)c2)cc1NC(=O)c1ccc(O)cc1,0.235 µM (active),13.2 µM (active),5.9 µM (active),,,,,
CC[C@H](NC(=O)[C@H](C)NC)C(=O)N1C[C@@H](O)C[C@H]1Cc1c(-c2[nH]c3cc(F)ccc3c2C[C@H]2C[C@H](O)CN2C(=O)[C@H](CC)NC(=O)[C@H](C)NC)[nH]c2cc(F)ccc12,4.69 µM (active),inactive,,,1.48 µM (active),2.09 µM (active),9.35 µM (active),
CC(C)CN(C[C@H](O)[C@H](Cc1ccccc1)NC(=O)O[C@H]1CCOC1)S(=O)(=O)c1ccc(N)cc1,inactive,,inactive,inactive,,,,
c1ccc(-c2oc3ncnc(NC[C@@H]4CCCO4)c3c2-c2ccccc2)cc1,inactive,,6.62 µM (active),3.32 µM (active),,,,
C=C[C@@H]1CN2CCC1C[C@@H]2C(O)c1ccnc2ccc(OC)cc12 (some centres undefined),inactive,inactive,inactive,inactive,inactive,inactive,,
Cc1nn(Cc2ccccc2Cl)c(C)c1CN(C)CC(O)COc1ccc(Cl)cc1 (centres undefined),inactive,,,5.9 µM (active),18.7 µM (active),,,
O=S(=O)(NCCNCC=Cc1ccc(Br)cc1)c1cccc2cnccc12,16.6 µM (active),9.35 µM (active),20.9 µM (active),14.8 µM (active),16.6 µM (active),4.18 µM (active),,1.32 µM (active)
C=C1[C@H](n2cnc3c(=O)[nH]c(N)nc32)C[C@H](O)[C@H]1CO,18.7 µM (active),4.69 µM (active),,18.7 µM (active),,,9.35 µM (active),
FC(F)(F)c1ccc(C=Cc2nc(COc3ccc(CCCCn4ccnn4)cc3)co2)cc1,0.0105 µM (active),,,,0.332 µM (active),0.0074 µM (active),0.001 µM (active),
CC[C@H](C)n1cc(C)c2c(C(=O)NCc3c(C)cc(C)[nH]c3=O)cc(-c3ccc(N4CCNCC4)nc3)cc21,inactive,29.6 µM (active),inactive,,,inactive,,
COc1cc2c(cc1OC)[C@@H]1Cc3ccc(OC)c(OC)c3CN1CC2,inactive,,inactive,,inactive,,inactive,
CN(C(Cc1ccc(OS(=O)(=O)c2cccc3cnccc23)cc1)C(=O)N1CCN(c2ccccc2)CC1)S(=O)(=O)c1cccc2cnccc12 (centres undefined),8.33 µM (active),,5.9 µM (active),,6.62 µM (active),1.87 µM (active),5.9 µM (active),4.18 µM (active)
CCC(=O)OCC(=O)[C@@]1(OC(=O)CC)[C@@H](C)C[C@@H]2[C@H]3CCC4=CC(=O)C=C[C@]4(C)[C@@]3(F)[C@@H](O)C[C@@]21C,9.35 µM (active),inactive,2.35 µM (active),,,6.62 µM (active),2.09 µM (active),
CC[C@]1(O)C[C@H]2CN(CCC3=c4ccccc4=N[C]3[C@@](C(=O)OC)(c3cc4c(cc3OC)N(C)[C@H]3[C@@](O)(C(N)=O)[C@H](O)[C@]5(CC)C=CCN6CC[C@]43[C@@H]65)C2)C1,0.833 µM (active),,,0.105 µM (active),,,0.118 µM (active),
O=C1NC(=O)C(=Cc2ccc(-c3ccc(F)cc3O)o2)S1,3.32 µM (active),,inactive,,inactive,,,
C[C@@H](O[C@H]1OCCN(Cc2n[nH]c(=O)[nH]2)[C@@H]1c1ccc(F)cc1)c1cc(C(F)(F)F)cc(C(F)(F)F)c1,5.9 µM (active),,7.43 µM (active),,23.5 µM (active),,inactive,
CC=C1C2C=C(C)CC1(N)c1ccc(=O)[nH]c1C2 (centres undefined),,inactive,inactive,inactive,inactive,,inactive,
CCOC(=O)c1c(CSc2ccccc2)n(C)c2cc(Br)c(O)c(CN(C)C)c12,26.4 µM (active),inactive,,,,,,
